Experimental data published in the supplement of paper PMC8540655.
Unmarked numbers belong to inactive results.

System: Aedes aegypti larvae
Assay: larval motility relative to same well at 0 h (fraction); higher = more motile (less active compound), active = 0.4 or less
Details: 10 µM
Procedure, shortened: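 Relative motility is the score of a well divided by its own score at the first recording. Movies were made with INVAPP at 0, 2 and 24 h, each having 200 frames at 100 ms intervals. Larvae of Aedes aegypti, from 18–24 h hatches in pond salt solution with yeast at 25 °C, sat at about 10 per well (100 µL) in 96-well plates with compounds at 10 µM and 1% v/v DMSO. Solvent and larvicide control wells were included on every plate, and values are medians of three independent larval batches.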

Molecule `CC(C)Oc1ccc(-n2cnc3cc(/C=C\c4ccc(C(C)(C)O)cc4)ccc32)cc1` has a larval motility (2 h) of 0.656 and a larval motility (24 h) of 1.03.

`CCCC(=O)OCCc1ccccc1` gave a larval motility (2 h) of 0.51 and a larval motility (24 h) of 0.648.

With `O=c1ccc2ncc(=O)n3c2n1CC3CN1CCC(NCc2cc3c(cn2)OCCC3)CC1` (centres undefined) the larval motility (2 h) was 0.641 and the larval motility (24 h) was 0.964.

In the case of `CCCc1ccc(-c2cc3cn([C@H]4C[C@H](O)[C@@H](CO)O4)c(=O)nc3o2)cc1`, the larval motility (2 h) was 0.729 and the larval motility (24 h) was 0.902.

With `CONC(=N)c1ccc(-c2ccc(-c3ccc(C(=N)NOC)cc3)o2)cc1` the larval motility (2 h) was 0.699 and the larval motility (24 h) was 2.2.

Work on `Cc1c(CN(C)C(=O)/C=C/c2cnc3c(c2)C(C)(C)C(=O)N3)oc2ccccc12` yielded a larval motility (2 h) of 1.24 and a larval motility (24 h) of 1.15.

Work on `COc1ccc(CNC(=O)C2CCN([C@H](C)c3cccc4ccccc34)CC2)cc1` yielded a larval motility (2 h) of 0.771 and a larval motility (24 h) of 0.922.

`CC(C)(C)c1ccc(C(=O)NC(=O)N2CCCc3ccccc32)cc1` was tested, and the larval motility (2 h) was 0.973 and the larval motility (24 h) was 0.629.

For `Nc1cccc(-c2nc(N)nc(NC3Cc4ccccc4C3)n2)c1`, the larval motility (2 h) was 1.08 and the larval motility (24 h) was 0.803.

`Cc1ccc(C)c(OCCCCCCN2C[C@H](O)[C@@H](O)[C@H](O)[C@H]2CO)c1` gave a larval motility (2 h) of 0.635 and a larval motility (24 h) of 0.552.

Work on `Cc1cc(C)n2nc(C(=O)NS(=O)(=O)c3c(C)cccc3OC(F)(F)F)nc2n1` yielded a larval motility (2 h) of 1.04 and a larval motility (24 h) of 1.13.

Work on `O=[N+]([O-])c1cn2c(n1)OC[C@@H](OCc1ccc(OC(F)(F)F)cc1)C2` yielded a larval motility (2 h) of 1.12 and a larval motility (24 h) of 1.3.

Molecule `Fc1ccc2c(/C=C/c3cccnc3)c[nH]c2c1` has a larval motility (2 h) of 1.04 and a larval motility (24 h) of 0.678.

`COc1cc(NS(=O)(=O)c2ccc(C)cc2)c2ncccc2c1` showed a larval motility (2 h) of 0.89 and a larval motility (24 h) of 0.666.

Molecule `C[C@@H](NC(=O)c1ccccc1-c1ccccc1)B(O)O` has a larval motility (2 h) of 0.616 and a larval motility (24 h) of 0.615.

In the case of `CCOC(=O)N1CCN(c2ccc(Cl)cc2)CC1`, the larval motility (2 h) was 1.05 and the larval motility (24 h) was 1.36.

Work on `Oc1c(C(Nc2ccccn2)c2ccccc2)ccc2cccnc12` (centres undefined) yielded a larval motility (2 h) of 0.721 and a larval motility (24 h) of 1.07.

Molecule `O=S(=O)(NCB(O)O)c1ccc(-c2nnn[nH]2)cc1C(F)(F)F` has a larval motility (2 h) of 0.999 and a larval motility (24 h) of 1.46.

In the case of `Nc1nc2c(Cc3cccnc3)c[nH]c2c(=O)[nH]1`, the larval motility (2 h) was 0.722 and the larval motility (24 h) was 0.771.

`C[C@H](NC(CC(=O)c1ccccc1C(F)(F)F)C(=O)O)c1ccccc1` (some centres undefined) was tested, and the larval motility (2 h) was 0.873 and the larval motility (24 h) was 0.674.

`O=C(O)c1ccc(-c2ccc(O[C@H]3O[C@H](CO)[C@@H](O)[C@H](O)[C@@H]3O)cc2)cc1` gave a larval motility (2 h) of 0.798 and a larval motility (24 h) of 1.22.

With `CC[C@@H]1C(=O)OC[C@@H]1Cc1cncn1C` the larval motility (2 h) was 1.22 and the larval motility (24 h) was 0.972.

`CCCNc1ccc(S(=O)(=O)Nc2cc(C)on2)cc1` showed a larval motility (2 h) of 0.414 and a larval motility (24 h) of 0.825.

With `Clc1ccc(COC(Cn2ccnc2)c2ccc(Cl)cc2Cl)c(Cl)c1` (centres undefined) the larval motility (2 h) was 0.499 and the larval motility (24 h) was 0.677.

In the case of `COc1ccc(SCC(=O)N2c3ccccc3Sc3ccccc32)cc1`, the larval motility (2 h) was 0.631 and the larval motility (24 h) was 1.01.

`CC[N+]1(C/C2=C/CCCCCC2)CCC(NC(=O)C2c3cc(Cl)ccc3Oc3ccc(Cl)cc32)CC1` (centres undefined) was tested, and the larval motility (2 h) was 1.22 and the larval motility (24 h) was 0.723.

Molecule `CCCCc1ccc(-c2nc(C)c(C(=O)OC)s2)cc1` has a larval motility (2 h) of 1.33 and a larval motility (24 h) of 0.97.

Work on `CNCC(=O)OCc1cccnc1N(C)C(=O)OC(C)[n+]1cnn(C[C@](O)(c2cc(F)ccc2F)[C@@H](C)c2nc(-c3ccc(C#N)cc3)cs2)c1` (some centres undefined) yielded a larval motility (2 h) of 1.02 and a larval motility (24 h) of 0.736.

With `Clc1cccc(-c2nnc(-c3ccccc3)o2)c1` the larval motility (2 h) was 0.402 and the larval motility (24 h) was 0.691.

`COc1cc(C)c2c(Oc3cccc(C(F)(F)F)c3)c(OC)cc(NC(C)CCCN)c2n1` (centres undefined) was tested, and the larval motility (2 h) was 0.654 and the larval motility (24 h) was 0.385 (active).

In the case of `COc1ccccc1NC(=O)c1ccccc1Sc1ccc([N+](=O)[O-])cc1`, the larval motility (2 h) was 0.911 and the larval motility (24 h) was 0.861.

For `CCCCOC(=O)Nc1cc2nc(C3CCCCC3)[nH]c2cc1N(CC)CC`, the larval motility (2 h) was 0.544 and the larval motility (24 h) was 0.594.
